High-throughput results deposited in PubChem BioAssay by National Center for Advancing Translational Sciences (NCATS).
HCMV antiviral: qHTS Assay for inhibitors of the human cytomegalovirus (HCMV). activity change, negative = inhibition, % at 57.5 µM. hit rate 4.5% among 410,000. AID 1259415, 2018. HFF cells, HCMV-luciferase reporter, 72 h; stronger effect = lower value; in the data active = activity change below about -60%; inconclusive = no clear call, values can overlap the other calls; inactive = above about -39%
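Cell-based, HFFs, 1000 cells/well, 16 h 37C; cpds in DMSO + HCMV-luc, MOI 1 PFU/cell; 72 h 37C; OneGlo luminescence after 5 min RT; norm. to buffer vs Salinomycin 10uM.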
CHX counter: Cycloheximide Counterscreen for Small Molecule Inhibitors of Shiga Toxin | cell reporter, cycloheximide protein synthesis inhibition counterscreen | max response, % | hit rate 12% among 300,000; in the data active = max response mostly above about 13%, no sharp cut-off; inactive = mostly below about 14%; note: read at 38.3 µM for the half of the compounds with a filed dose
HCV inhibitor: qHTS Assay for Inhibitors of Hepatitis C Virus (HCV); Huh7.5.1 HCVcc-Cre infection, luciferase reporter, 44 h; Potency, µM (doses to about 41.8 µM), usual class: inhibitors; hit rate 3.4% among 340,000; AID 651820, 2012
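Infectious HCVcc-Cre (~0.5 moi) was added to cells just after compound, with cells seeded 4 h earlier at 1,000 per well. Luciferase activity after 44 h culture reported infection; substrate was incubated 15 min at room temperature before reading.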
Shiga inhibitor: A qHTS for Small Molecule Inhibitors of Shiga Toxin. Vero cells, Shiga toxin protein synthesis inhibition reporter. inhibition, % at 38.7 µM. hit rate 9.2% among 290,000. AID 2315, 2010; in the data active = inhibition mostly above about 28%, no sharp cut-off; inactive = mostly below about 43%
Pf growth 48h: Primary qHTS for delayed death inhibitors of the malarial parasite plastid, 48 hour incubation. P. falciparum luciferase growth in erythrocytes, 48 h. Potency, µM (doses to about 28.7 µM), actives largely listed as inhibitors. hit rate 5.9% among 310,000. AID 504832, 2011
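A one-generation exposure of luciferase-tagged malaria parasites in RPMI 1640/Albumax erythrocyte culture, 37 C and 5% CO2. Inhibition is inferred from decreased luminescence after adding detection reagent.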
Pf growth 96h: Primary qHTS for delayed death inhibitors of the malarial parasite plastid, 96 hour incubation; P. falciparum luciferase reporter growth, 96 h; Potency, µM (highest dose often 28.7 µM), most hits filed as inhibitors; hit rate 6.9% among 320,000
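Infected RBCs, 2% Hct / 0.05% parasitemia final; luciferase-reporter P. falciparum; cpd 96 h, 37 C, 5% CO2; luciferase detection reagent; luminescence.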
Large screens that a line does not name were inactive. A selection: hits, their analogues and other compounds. The true share with any hit is near 21%. Unless noted, calls come from the whole dose curve; as a rule, active = well fitted inhibition curve with a large enough effect; inconclusive = small, poorly fitted or top-dose-only effect, or another doubt; inactive = no such curve, though single readings can be large or run the other way.

O=C(C1CN(C(=O)c2cc3cc(Cl)ccc3o2)c2ccccc2O1)N1CCCCC1 (stereo not given)	HCMV antiviral inconclusive, HCV inhibitor inconclusive, Pf growth 96h inconclusive (no result: CHX counter, Shiga inhibitor)
CCCc1nc(SCc2ccc(OCC)cc2)n[nH]1	none
CC(C)(C)C(=O)N1CCN(c2ccnc3cc(Cl)ccc23)CC1	HCMV antiviral -98, HCV inhibitor inconclusive, Pf growth 48h inconclusive
CC(C)CCNC(=O)C(c1ccncc1)N(C(=O)Cn1nnc(-c2ccc(F)cc2)n1)c1ccccc1F (stereo not given)	HCV inhibitor inconclusive, Pf growth 48h inconclusive, Pf growth 96h 6.6µM
Cc1cc(C)n2nc(SCc3c(F)cccc3Cl)nc2n1	Pf growth 96h inconclusive
O=S(=O)(CS(=O)(=O)c1ccccc1Br)c1ccccc1Br	none (no result: CHX counter, HCV inhibitor, Shiga inhibitor, Pf growth 48h, Pf growth 96h)
Cc1cccc(C)c1N=Cc1c(C(F)(F)F)[nH][nH]c1=O	none
Cc1ccc(S(=O)(=O)CCc2nc3ccccc3[nH]2)cc1	HCMV antiviral -69
Fc1cccc(Cl)c1CSC1=NCCS1	CHX counter 35, Shiga inhibitor 62
CCOc1ccccc1C1c2cc3c(cc2OC(C)(N2CCCC2)C1C)OCO3 (stereo not given)	HCV inhibitor inconclusive (no result: CHX counter, Shiga inhibitor, Pf growth 48h, Pf growth 96h)
Cc1ccc(-c2nnn(CC(=O)N3CCCCC3)n2)o1	CHX counter 17.7, Shiga inhibitor 71.2
O=C(/C=C/c1cccc(Cl)c1)c1nc2ccccc2[nH]1	CHX counter 14, HCV inhibitor inconclusive, Pf growth 48h inconclusive
CC(C)(C)NC(=O)C(OC(=O)c1cccs1)c1ccc(F)cc1 (stereo not given)	none
CCN(Cc1ccncc1)Cc1nc(CC2CC2)no1	HCMV antiviral -60.1
O=C(c1ccco1)N1CCN(c2ccnc3cc(Cl)ccc23)CC1	HCMV antiviral inconclusive, Pf growth 48h inconclusive
N=c1oc2cc(O)ccc2cc1C(=O)Nc1ccc(F)cc1	CHX counter 27, Shiga inhibitor 43
CCCCOc1ccc(OC(=O)c2sc3ncn(Cc4cccc(F)c4)c(=O)c3c2C)cc1	none (no result: CHX counter, HCV inhibitor, Shiga inhibitor, Pf growth 48h, Pf growth 96h)
CC(=O)NN1C(=O)c2ccccc2NC1c1ccco1 (stereo not given)	Pf growth 96h inconclusive
Cn1c(-c2ccc(-c3ccccc3)cc2)c[nH]c1=S	HCMV antiviral inconclusive, CHX counter 30.9, HCV inhibitor 5.01µM, Shiga inhibitor 68.8, Pf growth 48h 5.22µM, Pf growth 96h inconclusive
CCN(Cc1ccccc1)S(=O)(=O)c1ccc(C(=O)N(CCCN(C)C)c2nc3cc(C)cc(C)c3s2)cc1	HCV inhibitor 10µM, Pf growth 48h inconclusive, Pf growth 96h inconclusive (no result: CHX counter, Shiga inhibitor)
Cc1cc(C)nc(NC(=O)c2ccc(Br)s2)n1	none (no result: Shiga inhibitor)
CCOC(=O)c1[nH]c(C)c(C(=O)Nc2ccc(C)c(C)c2)c1C	CHX counter 15, HCV inhibitor inconclusive, Pf growth 96h 5.9µM (no result: Pf growth 48h)
Oc1cccc(Nc2nc(O)c(/C=C3\C=Nc4ccccc43)s2)c1	CHX counter 52, HCV inhibitor inconclusive, Shiga inhibitor 94
COc1ccc(C(NC(=O)CN2C(=O)NC3(CCc4ccccc43)C2=O)c2ccc(OC)cc2)cc1 (stereo not given)	HCV inhibitor inconclusive, Pf growth 48h 10µM, Pf growth 96h inconclusive (no result: CHX counter, Shiga inhibitor)
O=C(Nc1ccn(-c2ccccc2)n1)c1ccccc1Br	CHX counter 38, Shiga inhibitor 50
CCc1ccc(NC(=O)CCn2c(-c3ccc(OC)cc3)cc(C(C)=O)c2C)cc1	none (no result: CHX counter, HCV inhibitor, Shiga inhibitor, Pf growth 48h, Pf growth 96h)
Cc1ccc(Cl)cc1NC(=O)C(NS(=O)(=O)c1cccc2nsnc12)c1ccccc1 (stereo not given)	none (no result: CHX counter, HCV inhibitor, Shiga inhibitor, Pf growth 48h, Pf growth 96h)
CCOc1ccc(N2CC(C(=O)Nc3ccccc3OC)CC2=O)cc1 (stereo not given)	Pf growth 48h inconclusive, Pf growth 96h inconclusive
CCCN1CCN(C(=O)CN2C(=O)CC(C)(C)S(=O)(=O)c3ccccc32)CC1	HCMV antiviral inconclusive, Pf growth 96h 14.7µM
O=C(Nc1ccc(OC(F)(F)F)cc1)N1CCN(c2ccnc3cc(Cl)ccc23)CC1	HCMV antiviral -85, HCV inhibitor 11µM, Pf growth 48h inconclusive, Pf growth 96h inconclusive
CC(C)(C)c1ccc(S(=O)(=O)N2CCN(CC(O)COCC3CCCO3)CC2)cc1 (stereo not given)	Pf growth 48h inconclusive, Pf growth 96h inconclusive (no result: CHX counter, Shiga inhibitor)
CCOc1ccc(C2C(=O)N(C3CCCCC3)CC(=O)N2Cc2ccc(F)cc2)cc1OC (stereo not given)	none (no result: CHX counter, HCV inhibitor, Shiga inhibitor, Pf growth 48h, Pf growth 96h)
COc1ccc(S(=O)(=O)N(C)Cc2ccc3c(c2)OCCO3)cc1	none (no result: CHX counter, Shiga inhibitor)
CCC(=O)Nc1cccc(NC(=S)NC(=O)c2ccc(C)cc2)c1	CHX counter 46.0, HCV inhibitor inconclusive, Shiga inhibitor 101.6
O=C(CSCc1ccc([N+](=O)[O-])cc1)Nc1ccccc1C(=O)O	Pf growth 96h 9.28µM
CCOc1ccc(C(=O)NC(=S)N(Cc2ccccc2)Cc2ccccc2)cc1	Pf growth 48h inconclusive, Pf growth 96h 2.6µM
Cc1ccccc1OCC(=O)Nc1cccc(C(=O)O)c1	CHX counter 26
COc1cccc(NC(=O)Cn2nc(-c3ccncc3)ccc2=O)c1	none (no result: CHX counter, HCV inhibitor, Shiga inhibitor, Pf growth 48h, Pf growth 96h)
O=C(Nc1ccc(Nc2ccncc2)cc1)c1ccc([N+](=O)[O-])cc1	HCMV antiviral -90, HCV inhibitor 11µM, Pf growth 48h 2.6µM, Pf growth 96h 1.7µM
O=c1cc(-c2ccsc2)oc2ccccc12	HCV inhibitor inconclusive (no result: CHX counter, Shiga inhibitor, Pf growth 48h, Pf growth 96h)
O=C(Nc1cnc2sc3c(n2c1=O)CCCC3)c1ccc(F)cc1	CHX counter 25, HCV inhibitor inconclusive, Shiga inhibitor 44
Cc1cc(NC(=O)CCC(=O)N(c2ccccc2)C(C(=O)NC2CCCC2)c2ccccc2C)no1 (stereo not given)	Pf growth 48h 13.1µM, Pf growth 96h inconclusive
CCCCN(CC)CCCNC(=O)C1CCN(c2nc3ccc(CC)cc3s2)CC1	HCMV antiviral -98 (no result: CHX counter, HCV inhibitor, Shiga inhibitor, Pf growth 48h, Pf growth 96h)
Cc1nnc(NC(=O)CSc2nc3c([nH]c4ccccc43)c(=O)n2-c2ccc(Cl)cc2)s1	none (no result: CHX counter, HCV inhibitor, Shiga inhibitor, Pf growth 48h, Pf growth 96h)
O=C(C1CCCCC1)N1CCN(c2ccnc3cc(Cl)ccc23)CC1	HCMV antiviral -83, HCV inhibitor inconclusive, Pf growth 48h 1.9µM, Pf growth 96h 3.3µM
Cn1c(N)c(C(=O)/C=C/c2ccccc2)c(=O)[nH]c1=O	CHX counter 48, Shiga inhibitor 69
O=S(=O)(NCCc1cn(S(=O)(=O)c2ccccc2)c2ccccc12)c1ccccc1	none (no result: HCMV antiviral, HCV inhibitor, Pf growth 48h, Pf growth 96h)
O=C(Nc1cccc([N+](=O)[O-])c1)C(=O)N1CCCCC1	CHX counter 43, Shiga inhibitor 69, Pf growth 48h inconclusive
CCCOc1ccc(/C=C2\SC(=S)N(CC3CCCO3)C2=O)cc1 (stereo not given)	HCV inhibitor inconclusive
